Test system: VDR:RXRa (NR concentration 270 nM, RXRa partner concentration 90 nM)
Experiment: PBM binding z-score (relative to random genomic background probes); higher = stronger binding; sequences stand for … in GC…GCGATTGACAGCGTAGAATGAAGG
Method: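 Protein-binding microarray (Agilent 4x180K custom design, double-stranded 60-nt probes: 5' GC cap, 34-nt variable region, 24-nt constant primer region; full probe sequence given). Purified or IVT nuclear receptor:RXRα heterodimers (3:1 NR:RXRα, mostly 270:90 nM) or homodimers were incubated for 1 h in PBS with 2% milk and no ligand, then detected with Alexa488 antibodies. Fluorescence from o1-orientation probes (~5 replicates averaged) was converted to z-scores against 500 random hg19 background probes. Variable regions are seed direct-repeat (DR0–DR5) sites, all their single-nucleotide variants and half-site ablations.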

Sequence	PBM binding z-score
ATATGTAGGTTAGCTGGGGTCATTCAAACTAGGC	6.37
CGAACTAGGTCAAGGACAATGAATCTCCGCACGC	1.49
CCGACTGGGGCAGAGGTTACCATACTCAGTACGA	0.52
CCTTACGGGTCACGCCAGGTTATAGCATCGGAGT	5.36
GCAGCTAGGTCAACTGATGGTCAGCTAAAGCTCG	1.19
CAAACTAGGTCACGCAAGGTCAAAGTCGAATGAC	6.9
CCTAGCAGGCCAACCTGGGTCACTCAAGGCTTGA	1.15
GGAACGAGGGCAAGGTTGATAGCATCTGTCGACG	0.638
GATACAGGGTCAAGGCCAGAGCACGCGTATTGAT	4.21
CGTCCAAGGCCAAGGTCAGTGAAAGAGACTCGAA	1.15
TCTAGTTGGACACGGAGGTCACACACGACGGGTA	3.76
TTACTAAGGTGAAAGGTCGTTGATGCACGCCTTG	3.59
ATCTCTAGGTAAAAGCTCAGTGAATCCCGAGGAT	-0.227
TCTCGGAGGACACGAAGGTCCGAGCTTTCCAGAG	0.0624
CGTCCAAGGTGAAAGGTCAGTGAAGAGATGACGG	3.69
TCGAGTAGGATAGTCGGGGCATTCAGCCAACATA	-0.319
CTACCAAGGTAAACAAGGTCGTTGATTACTATTC	4.73
AGAATGAGGTTGAGATCAGGGAAACAGAATACAT	0.141
CATACTGGGCCACGAAAGGTCATTGATTCAGTGA	4.3
CCTAGCAGGCCAGGGTCACTCAGGCATTTCGCTT	2.22

Sequence	PBM binding z-score
CCTACTAGGTCAATGGTCAGCTAAAGCAGCTCGC	1.45
AGAATGAGGTTATACGTAGAACAGGGAAGAAAGT	1.26
CAAACTAGGTCAAACGTCAAAGTCGAGCCAACCA	2.41
AGATGTAGGTTATCGGGTCATTCAGTTTGCGCAT	5.35
CCAACTAGGTCATCCAGGACAGTGAATACATTGA	4.58
GCTACTGGGGCATCAGCAGGTTACCATAACTTAA	0.0562
GCTCGGTGGACAAGGTCAGAGCTTTGTCCGTAGA	1.48
GGAACGAGGGCAAGTTGATACCAGAGTTTGATGG	1.1
TCTAGTTGGTCACGGAGGTCTCACACGACGGGTA	1.65
CGTCAAAGTTCAACTAAGGTAACGTCAAGCACGC	4.83
CAAACTAGGACACCGGAAGGTCAAAGTCCGCATG	3.3
GCTGCTAGGTCAACTGATGCTCAGCTAAAGCTCG	1.38
ATATGTAGGTTAGCTGGTGTCATTCAGACTAGGC	1.4
CGTGCAAGGTCAGCAGGTCAGTGAAAGCGACGTG	4.25
ACTTACGGGTCATCGAGGTTATAGCACGCGTATA	7.51
CGAACTAGGTCATCCAGGAAAGTGAATACATTGA	2.24
GCTTACGGGTCAAAGGTGATAGCATGAATAGAAT	4.42
ACTAGCAGGCCAAGGGTCACTCACGATTAGTCCG	2.69
TCGAGTAGGTTACCAATGGGTCATTCAGCTTTCT	1.85
ATCTCTAGGTAAAGATAGTTCAGTTAATGCAAAT	1.21
